From PubChem BioAssay AID1508600 (Functional Genomics Laboratory (NCATS/FGL), 2020) come the findings set out here.

Screen size: about 53,000 sequences; about 3,700 (7%) were called active. Only a selection was taken, and actives are over-represented in it overall. Unmarked numbers belong to inactive results.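 The calls were made as follows: active = gene knockdowns whose robust z-score for IL-1 alpha signal is at least 2 or at most -2, so actives lie on both sides; inactive = the rest.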

This assay in a line: Components of the Cytosolic LPS Sensing Pathway: Gene Identification via Genome-wide siRNA Screen.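 Also: robust z of the log signal after scaling to non-targeting control siRNA wells of the plate.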 The note with it: RAW264.7 macrophages, IL-1a HTRF, actives lie on both sides, screened at 100 nM (by protocol), cells primed 5 h with Pam3CSK4 first. A digest of the protocol:
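IL-1a HTRF of supernatants after 24 hour LipidA transfection of Pam3CSK4-primed (5 hours) RAW264.7 cells, 48h post-siRNA transfection (100 nM). Scores: percent of plate negative-control median, then log-based robust z-score.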
On to GCUACGCAAUAAGACCACATT against Lamc3, for which the z-score is 2.25 (active). Then CCUUGCACGACAUUUUACUTT against Idnk, with 0.313; and GCGUAGCUGUAGUGAACCATT against Erh, with 1.78. Then GCUAACCAGUCAGUUGAUCTT against Mocs1, with -0.086; and CCCAUGUUUAUGUUGCUGATT against Olfr467, with 0.251. GGAUCCUGUCCACAAGCACTT against Astn1: the z-score is 0.519. The result for GGAGAUGGCCACCUAUUUGTT against Csnk1g2 reads -0.325; that for “GGCUGCUUUCUGAUGGUCATT against Marchf3”, 0.595; that for GGCUCAUUUGCUGAGUGUGTT against Fscn2, 1.68. The result for CCAGUAAACCGAGACCAUUTT against Nsfl1c reads 2.02 (active). The result for GGAUUUUCAAAGAGGACACTT against Cdca7l reads 0.735. Take GGCAUGAAUCAGUCUAUGGTT against Olfr1308: the z-score is 0.656. The result for GGCAUGAGUGCAUUUGCUATT against Ifi203 reads -0.673. The result for GGCCAUGGUUUCAAAAACATT against Rspo2 reads -1.33; that for CCUUCUUUAUAGGUAUGACTT against Klhl36, 0.91.

In the case of GGUCAUGUCCAUCCCAAAGTT against Ficd, the z-score is 1.15. Then GGGUCAUUGGUAGCAACGATT against Oas1g, with -2.9 (active).

For GGUGUAUUUUUUCACUGUUTT against Olfr339, the z-score is -1.52.

As for GGAGGAACUGGAUUCUUACTT against Eps8l3, the z-score is -0.348. The result for GGAACUGGAAGAGAAUGAGTT against Sdc4 reads 0.862. Turning to GAGAACGCGUUUUUGGGACTT against Defa5, the z-score is 1.66. Then GGAGAUUCUCCAUAACCUGTT against Rnf135, with 2.29 (active); and CCGGGUAGUCUUUUUGGUGTT against 9130019O22Rik, with -1.72; and GGAUCUCACAGUGAAGAAGTT against Krba1, with 0.392.

Regarding GGAUCUAUGGGUAUCCUGCTT against Adam1a, the z-score was -1.8. Then GGUGCUGUGUGAGCUUUCATT against Zfp85os, with -1.47. Then GCAUCUCACUCGUAAAGGUTT against Tmprss11f, with -0.555; and CCUAGUUUGGUGAUGAUGUTT against Atg10, with -0.262.

GGUUAUUUCCCUGUUUUCATT against Olfr532: the z-score is 1.5.

GCAUCCAUCAAAUCAAAAUTT against Met: the z-score was 3.03 (active). Then GGUGCUAUGUGCGUUUGAUTT against 9830107B12Rik, with 1.97; and GGAAAAUGGUUGGUACUUUTT against Vwc2, with 0.219; and GAAUCCGAGAUACGAGCCUTT against H2-D4, with 0.0829.

For CCCUAUUUGUCAGCGGUCUTT against Rbpms, the z-score is -1.94. Then GGAGGAUACAGUGGAGGGATT against Fbxl19, with 2.81 (active). For the sequence GGAUGUUCUCAAACUACAATT against Kdm1b, the z-score was 0.702. Then GGACCCAGCAGUCAAGAUATT against 9930038B18Rik, with 0.0416. The result for GGAUAAAUGGUACAUUCAGTT against Coa7 reads 0.958. The result for GCCGUCUCUGUGUCACAAATT against Sirt1 reads -2.19 (active); that for CGAUACUGUGCAAAGAAUCTT against Nepro, 0.231. As for GGCUCUCAAUGAUCAUCAUTT against Aldob, the z-score is -0.423. Then GGCCAUGCCUUUGUAUGCUTT against Tbc1d25, with -0.155; and CCAUCUAACCCUAUAUUAGTT against G6pdx, with -1.21.

For GGAGUUUGUAACCCUCCUGTT against Cabp7, the z-score is 1.07. For GCUGUGACAGAAGCUUUCGTT against Vars2, the z-score is -0.201. Then GCAACUGGCUGAACUCUCATT against Gsdmc2, with 3.91 (active); and CCACAAUUUUUUCUGCCUCTT against Olfr492, with -0.694. As to GGGACCAGAACCACAAACATT against Ghsr, the z-score was -1.62. The result for GGAACACACAAUUUUAUCATT against 4933436I01Rik reads -2.98 (active). With GGAAGUAACCACAUCCUAUTT against Epn2, the z-score is -0.628. The result for CCUUUAUGAAUGAACAGGGTT against Cnot7 reads -0.266. Then CGGAUGCGACAAAAAUCACTT against Il4, with 1.77; and CCUUUCUUGUGUUUACAGGTT against P2ry6, with -0.347. Then GGAGGUCUGGAUUAACUGUTT against Cd163l1, with 2.2 (active); and GCAUGGACAGUUAUGUAUATT against Slc5a6, with -0.207. With GUGGUCUUUAUCGGCAUGATT against Slc35c1, the z-score was 0.287. Then GGACCACAACACAAAUCUGTT against Fasl, with 1.49.

For CCUAUGCAUCCCUGACUACTT against Tmem126b, the z-score was 5.07 (active). Then GGAAGAUGAUGUUUUAGGUTT against Pde7a, with 0.271. In the case of GGUCUAUCAGAUCAUCAAATT against Pde8a, the z-score is 0.584. The result for GGACCUGAAUUCCACUCCUTT against Socs1 reads -0.147; that for GGUAUUGUGGCCAGUAUUUTT against Ptdss2, 0.185. Turning to GGCAAAGAUCUUAUGGAGATT against Csf3r, the z-score was 0.0079. GGCUUUGAAAGUUACUACUTT against Zfp609: the z-score is 1.22. For the sequence GGUUAUUACCCAGUUCACGTT against Pramel1, the z-score was -0.668. The result for GGAAUAUCUGAUAUCAGUATT against Mdga2 reads 0.0727; that for GGUGAGGUAGGUUACUCAGTT against Reps1, -2.16 (active). With GGGCUUUAUUCAUCCACUCTT against 1700067P10Rik, the z-score is 1.52. For GGGUUAUAGGUGUGUGUGCTT against Gemin6, the z-score is -0.389.
